KLF5 inhibitor: KLF5 expression inhibitors, primary screen, DLD-1 cells, luminescence; inhibition, % at 5 µM; DLD-1 KLF5 promoter-luciferase reporter; 290,000 compounds, 0.23% hits; AID 1700, 2009;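 active means inhibition above a per-plate limit of that plate's mean compound inhibition plus 3 SD, cut at about 60% in these data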;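 further: higher means less KLF5 promoter-driven luciferase light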
aSyn UTR inh: MLPCN primary screen, SNCA 5' untranslated region; inhibition, % (tested at 7.5 µM); alpha-synuclein 5'UTR reporter, inhibitor activity; AID 1813, 2009; 300,000 compounds, 0.82% hits; in the data active means inhibition above about 60%;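 further: H4 neuroglioblastoma cells stably carrying SNCA 5'UTR luciferase fusion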
Gli-Sufu block: Gli-Sufu pathway antagonists, primary screen, luciferase luminescence, Sufu-KO-LIGHT cells, uHTS; Sufu-KO-LIGHT fibroblasts, Gli luciferase reporter luminescence; inhibition, % at 5 µM; 340,000 compounds, 0.74% hits; AID 588413, 2011;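 active means inhibition above about 55%, limit read from the data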
Jurkat NFkB inh: inhibitors of induced NF-kB luciferase reporter, primary screen, TCR NF-kB activation inhibitor project, cell-based, luminescence, uHTS | AID 435003, 2010 | 330,000 compounds, 0.53% hits | inhibition, % at 4 µM | Jurkat, PMA/ionomycin-induced NF-kB luciferase reporter; in the data active means inhibition above about 50%
Mdm2-MdmX inh: inhibitors of human Mdm2-MdmX association, primary screen, cell-based, luminescence, split luciferase, SaOS-2, uHTS; inhibition, % at 8 µM; 330,000 compounds, 3% hits; SaOS-2 split-luciferase Mdm2/MdmX complementation;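 active means inhibition of at least 50% at 8 µM in the primary screen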
Target sequence (O15151 whole entry, looked up): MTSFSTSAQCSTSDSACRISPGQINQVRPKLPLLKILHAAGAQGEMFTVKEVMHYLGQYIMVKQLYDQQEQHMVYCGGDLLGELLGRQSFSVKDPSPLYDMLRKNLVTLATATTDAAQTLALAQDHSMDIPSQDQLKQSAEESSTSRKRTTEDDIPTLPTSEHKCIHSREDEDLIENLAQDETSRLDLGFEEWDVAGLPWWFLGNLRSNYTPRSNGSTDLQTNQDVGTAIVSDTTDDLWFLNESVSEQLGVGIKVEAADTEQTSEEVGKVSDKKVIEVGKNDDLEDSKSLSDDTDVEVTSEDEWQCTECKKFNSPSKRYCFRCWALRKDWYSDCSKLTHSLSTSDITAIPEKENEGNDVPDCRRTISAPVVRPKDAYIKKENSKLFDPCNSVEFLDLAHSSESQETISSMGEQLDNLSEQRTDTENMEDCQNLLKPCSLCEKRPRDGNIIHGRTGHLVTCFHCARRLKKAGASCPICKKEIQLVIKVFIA
Target sequence (Q00987 whole entry, looked up): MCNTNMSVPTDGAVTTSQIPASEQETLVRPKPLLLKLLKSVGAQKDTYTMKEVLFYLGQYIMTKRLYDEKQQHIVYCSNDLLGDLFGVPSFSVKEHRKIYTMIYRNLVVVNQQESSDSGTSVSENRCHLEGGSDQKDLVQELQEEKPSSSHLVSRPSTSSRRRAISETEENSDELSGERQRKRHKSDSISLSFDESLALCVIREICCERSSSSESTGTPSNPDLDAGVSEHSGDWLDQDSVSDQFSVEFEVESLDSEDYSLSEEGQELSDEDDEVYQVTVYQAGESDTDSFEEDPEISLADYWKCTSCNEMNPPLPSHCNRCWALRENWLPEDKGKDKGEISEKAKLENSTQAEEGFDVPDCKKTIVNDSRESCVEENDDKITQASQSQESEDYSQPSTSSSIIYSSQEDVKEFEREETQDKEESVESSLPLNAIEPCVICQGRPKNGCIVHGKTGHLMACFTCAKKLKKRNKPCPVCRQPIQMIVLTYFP
697 NFkB inh: inhibitors of PMA/ionomycin-induced NF-kB reporter, 697 cells, primary screen, B-cell NF-kB inhibitor project, cell-based, luminescence, uHTS. 697 B-cell NF-kB luciferase reporter, 16 h. inhibition, % at 4 µM. 330,000 compounds, 0.33% hits; in the data active means inhibition above about 35%
Mdm2 MdmX conf: Mdm2-MdmX complex disruptors, retested hits, confirmation, luminescence, single concentration. shares compounds with Mdm2-MdmX inh. Mdm2-MdmX binding, luminescent assay. inhibition, % at 8 µM. 10,000 compounds, 55% hits; in the data active means inhibition above about 40%
FLuc counter: full-length luciferase signal inhibition, confirmation, counter-screen for Mdm2/MdmX interaction inhibitor project, cell-based, single concentration, SaOS-2. SaOS-2 full-length luciferase counterscreen, luminescence. inhibition, % at 8 µM. shares compounds with Mdm2-MdmX inh. 6,200 compounds, 77% hits. AID 504607, 2011;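 active means mean inhibition at 8 µM reaching about 37%, which flags the compound as non-specific, limit read from the data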;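 further: p53-null SaOS-2 cells with luciferase driven by a doxycycline-inducible promoter; compound on cells about two nights before reading with doxycycline added after day one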
Each line names hits and unclear results; the compound was inactive in the other large screens (follow-up assays come after a bar, where shown). A selection: hits, their analogues and other compounds. The true share with any hit is near 4.1%.

O=C(CN1C(=O)S/C(=C\C=C\c2ccccc2)C1=O)Nc1ccc(O)cc1	Mdm2-MdmX inh 78 | Mdm2 MdmX conf 42 | FLuc counter 81
O=C(CCl)N1N=C(c2cccs2)CC1c1ccco1 (centres undefined)	Mdm2-MdmX inh 100.5 | Mdm2 MdmX conf 99.1 | FLuc counter 52.8
CCc1cc(=O)oc2cc3occ(-c4ccc(OC)c(F)c4)c3cc12	Mdm2-MdmX inh 64 | Mdm2 MdmX conf 74 | FLuc counter 62
CCCCn1c(N)c(N(CC(C)C)C(=O)CCCn2c(=O)oc3ccccc32)c(=O)[nH]c1=O	none (no result: KLF5 inhibitor)
CCN(Cc1ccccc1)C(=O)c1cc(-c2ccc(OC)c(OC)c2)nc2ccccc12	none
CCCCCCCCCCCCCC(=O)NO	none (no result: KLF5 inhibitor, aSyn UTR inh, Jurkat NFkB inh, Mdm2-MdmX inh, 697 NFkB inh)
CCN(CC)C(C)C#CCC(c1ccccc1)c1ccccc1 (centres undefined)	none (no result: aSyn UTR inh, Gli-Sufu block, Jurkat NFkB inh, Mdm2-MdmX inh, 697 NFkB inh)
Cc1ccc(C2C(C(=O)c3cccs3)=C(O)C(=O)N2c2nnc(C)s2)cc1 (centres undefined)	none
COc1ccc(C(=O)Nc2ccc3[nH]ccc3c2)cc1OC	none (no result: KLF5 inhibitor)
CN(c1ncnc(N)c1[N+](=O)[O-])C1CCS(=O)(=O)C1 (centres undefined)	Mdm2-MdmX inh 51 | Mdm2 MdmX conf 44 | FLuc counter 40
O=C(NNC(=O)c1ccccc1OCc1ccccc1)c1ccccc1F	none
Cc1nc(N(C)Cc2ccccc2)c2nnn(Cc3ccccc3)c2n1	none
Cc1ccccc1NC(=O)c1nc(S(C)(=O)=O)ncc1Cl	none
CCOC(=O)c1ccc(NC(=O)c2nc[nH]c2C(=O)N[C@@H](Cc2ccccc2)C(=O)OC(C)(C)C)cc1	Mdm2-MdmX inh 62.1 (no result: KLF5 inhibitor) | Mdm2 MdmX conf inactive
CCN1CCN(Cc2ccc(NC(=O)c3cc(NC(=O)c4cc(C)on4)cc(OC)c3)cc2C(F)(F)F)CC1	Mdm2-MdmX inh 91.2 | Mdm2 MdmX conf inactive | FLuc counter 45.8
COc1cccc(N(CC(=O)Nc2ccccc2C)S(C)(=O)=O)c1	none
COc1ccc(C(NC(C)=O)c2cc(Cl)c3cccnc3c2O)cc1OC (centres undefined)	Mdm2-MdmX inh 68.2 | Mdm2 MdmX conf 76.1 | FLuc counter 39.8
COc1cccc(CCN2CCC(CNS(=O)(=O)c3cc(-c4cc(C)no4)ccc3OC)CC2)c1	Mdm2-MdmX inh 50 | Mdm2 MdmX conf 50 | FLuc counter 72
CC(NC(=O)CN1C(=O)NC(Cc2ccccc2)(Cc2ccccc2)C1=O)C12CC3CC(CC(C3)C1)C2 (centres undefined)	Mdm2-MdmX inh 77 | Mdm2 MdmX conf 45 | FLuc counter 65
COC(=O)[C@H]1[C@H]2C[C@@H]3c4[nH]c5cc(OC)ccc5c4CCN3C[C@H]2C[C@@H](OC(=O)/C=C/c2cc(OC)c(OC)c(OC)c2)[C@@H]1OC	Mdm2-MdmX inh 64 (no result: KLF5 inhibitor, aSyn UTR inh) | Mdm2 MdmX conf inactive | FLuc counter 70
Cc1ccc2c(c1)C(=O)C(=O)N2Cc1ccc(Br)cc1	Mdm2-MdmX inh 66 (no result: KLF5 inhibitor, aSyn UTR inh) | Mdm2 MdmX conf 63 | FLuc counter 74
CCN1CCN(CCNC(=O)c2ccc(/C=C3/Sc4ccccc4N(Cc4cccc(Cl)c4)C3=O)cc2)CC1	Mdm2-MdmX inh 96 | Mdm2 MdmX conf 81 | FLuc counter 58
COc1cc(CNCCNC(=O)c2nonc2N)ccc1OCc1ccc(Cl)cc1	none
O=C(N/N=C/c1ccc(O)cc1O)c1ccc(CN2C(=O)c3cccc4cccc2c34)cc1	aSyn UTR inh 62.5, Mdm2-MdmX inh 75.3 | Mdm2 MdmX conf 74.5 | FLuc counter inactive
COc1ccc(/C=N/NC(N)=S)cc1OC(=O)c1cccc2ccccc12	Mdm2-MdmX inh 60.7 | Mdm2 MdmX conf inactive
CC(C)(C)NC(=O)Cn1nnc(-c2ccccc2NC(=O)c2ccco2)n1	none
N#CC1=C(N)N2C(=C(C#N)C1c1ccccc1)Sc1ccccc12 (centres undefined)	none (no result: Gli-Sufu block)
O=C(Nc1ccc(Cl)c(C(F)(F)F)c1)NC1CC2CCCC(C1)N2Cc1ccccc1 (centres undefined)	Mdm2-MdmX inh 83 | Mdm2 MdmX conf 52 | FLuc counter 60
CCc1nnc2n1N=C(c1ccc(Br)cc1)CS2	none
COc1ccc(-c2nn3c(C4CCCCC4)nnc3s2)cc1OC	none
O=C(O)c1ccc(S(=O)(=O)/N=C2\C=C(Nc3ccccc3F)C(=O)c3ccccc32)cc1	Mdm2-MdmX inh 72 | Mdm2 MdmX conf 65 | FLuc counter inactive
COc1ccc(NC(=O)C2CC(=O)N/C(=N/N=C/c3ccccc3)S2)cc1 (centres undefined)	Mdm2-MdmX inh 79 | Mdm2 MdmX conf 59 | FLuc counter 91
CCN1C(=NCCc2ccc([N+](=O)[O-])cc2)N[C@@H](c2ccccc2)[C@H](C(=O)OC)[C@H]1C	none (no result: KLF5 inhibitor, aSyn UTR inh)
O=C(Nc1nnc(-c2ccccc2Cl)s1)c1ccccc1F	Mdm2-MdmX inh 86.3 | Mdm2 MdmX conf inactive
CS(=O)(=O)c1ccc(NS(=O)(=O)c2ccc(Cl)c(C(=O)NCc3ccco3)c2)cc1	none (no result: KLF5 inhibitor, aSyn UTR inh)
CCOc1ccc(-n2c(C)c(C(C)=O)c3cc(O)ccc32)cc1	Mdm2-MdmX inh 53 | Mdm2 MdmX conf 56 | FLuc counter inactive
COc1ccc(-c2sc3ccccc3c2-c2ccc(OCCN(C)C)cc2)cc1	Mdm2-MdmX inh 100 (no result: KLF5 inhibitor, aSyn UTR inh) | Mdm2 MdmX conf 49 | FLuc counter inactive
Cc1ccc(N/C(N)=N/c2nc(CSc3nnc(N)s3)cc(=O)[nH]2)cc1	none
CN(c1ccccc1)S(=O)(=O)c1cccc(NC(=O)c2ccc(=O)[nH]n2)c1	none (no result: KLF5 inhibitor, aSyn UTR inh)
O=C(Nc1nc(-c2ccccn2)cs1)c1ncc(Cl)c(Cl)c1Cl	Mdm2-MdmX inh 74 | Mdm2 MdmX conf inactive
CC(=O)c1c(C)[nH]c(C(=O)OCc2csc(CC(=O)Nc3ccccc3C)n2)c1C	Mdm2-MdmX inh 50.9 (no result: KLF5 inhibitor, aSyn UTR inh) | Mdm2 MdmX conf inactive
O=C1C(Cl)=C(Nc2cccc(O)c2)C(=O)N1Cc1ccccc1	Mdm2-MdmX inh 52 | Mdm2 MdmX conf inactive
Cc1ccc(NC(=O)C2CCN(S(=O)(=O)c3cc([N+](=O)[O-])ccc3Cl)CC2)nc1	Mdm2-MdmX inh 71 (no result: KLF5 inhibitor, aSyn UTR inh) | Mdm2 MdmX conf 56 | FLuc counter 42
Cc1ccc2sc(N(CCCN(C)C)C(=O)c3ccc(S(=O)(=O)N4CCOCC4)cc3)nc2c1C	none (no result: KLF5 inhibitor)
COc1ccc(-c2cc(C)no2)cc1S(=O)(=O)Nc1cccc(C)c1	none

High-throughput results deposited in PubChem BioAssay by several laboratories.
